# Experimental data: PubChem BioAssay AID453 (PCMD, 2006)
# About 75 (0.1%) of roughly 63,000 compounds were called active. No stated cut-off is given here; in the data, active means inhibition above about 21%; inactive means the rest. Many of the other results were omitted from the sample, so actives are more common in it than they were.
# Target: Cathepsin B (Homo sapiens) (UniProt P07858)
# Test: blockers of cathepsin B proteolysis – biochemical, fluorogenic substrate, primary screen (AID 453);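 further: 0% = enzyme with no compound and 100% = no enzyme blank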
# Settings: purified cathepsin B, fluorescence, stronger effect = higher value,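 tested at 10 µM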
row,SMILES,inhibition
1,CC(NC(=O)CN1CCN(Cc2ccc(Cl)cc2)C1=O)c1ccc2c(c1)OCCO2 (configuration not stated),0.3% (inactive)
2,NC(=O)CSc1c[nH]c2ccccc12,0.81% (inactive)
3,CCOC(=O)c1ccc(Nc2cc(C)nc3nc(C)nn23)cc1,-3.59% (inactive)
4,COc1ncnc2c1N=C1CC(C)(C)CC(N)=C1S2,-1.8% (inactive)
5,CCOC(=O)N1CCN(C(=O)C2CCCN(c3ncnc4c3sc3cccc(F)c34)C2)CC1 (configuration not stated),-3.56% (inactive)
6,COc1ccc(N2C(=O)C3CCCN3C2c2cccs2)cc1 (configuration not stated),2.37% (inactive)
7,CC(=O)Nc1nonc1-c1nc2ccccc2n1Cc1ccccn1,-4.81% (inactive)
8,CCCCOC(=O)c1[nH]c(C)c(C(=O)OC)c1C,4.33% (inactive)
9,O=C(COc1ccc(Cl)cc1)Nc1ccccc1CO,-0.12% (inactive)
10,COc1ccccc1-c1nnc(SCC(=O)N2CC(C)CC(C)C2)o1 (configuration not stated),-0.15% (inactive)
11,CCC(=O)c1ccc(OCC(O)CN2C(=O)NC(C)(C)C2=O)cc1 (configuration not stated),2.56% (inactive)
12,Cc1ccc(NC(=O)C2CCCN(S(=O)(=O)c3c(C)noc3C)C2)c(C)c1 (configuration not stated),-0.58% (inactive)
13,CCOC(=O)c1[nH]c2ccccc2c1N=C(C)N(CC)CC,-1.09% (inactive)
14,Cc1ccc(Nc2nc(CSc3nnnn3-c3ccccc3)cc(=O)[nH]2)cc1,1.57% (inactive)
15,Cc1ccc(F)cc1NC(=O)Cc1nn(C)c(=O)c2ccccc12,2.55% (inactive)
16,O=c1oc2c(CN3CCCCC3)c(O)ccc2c2c1CCCCC2,-33.1% (inactive)
17,Cc1ccccc1CSc1nnc(Cn2c(=O)sc3ccccc32)n1C,1.64% (inactive)
18,Cn1c(CNc2nc(-c3ccccc3)cs2)nnc1SCC(=O)c1ccccc1,-1.17% (inactive)
19,Cc1ccccc1C(=O)Nc1cccc(-c2nnc(SCC(=O)O)n2C)c1,0.46% (inactive)
20,C=C(C)CSc1nc(N)c2c3c(sc2n1)CCC3,-1.31% (inactive)
21,Cn1c(=O)oc2cc(S(=O)(=O)N3CCC(C(=O)Nc4ccc(OC(F)(F)F)cc4)CC3)ccc21,1.08% (inactive)
22,CCOc1ccc2[nH]c(=O)c(CN(CCCO)C(C)=O)cc2c1,2.29% (inactive)
23,CSc1ncccc1C(=O)OCC(=O)N1CCOCC1,4.46% (inactive)
24,Cc1nnc(N(Cc2ccco2)C(=O)c2ccno2)s1,-4.93% (inactive)
25,CCCn1c(C(O)c2cc(OC)ccc2OC)nc2ccccc21 (configuration not stated),5.72% (inactive)
26,CC1(C)C/C(=C(/C#N)C(N)=O)CCO1,9.43% (inactive)
27,CCOC(=O)CCc1c(C)c(C#N)c2[nH]c3ccccc3n2c1=O,2.21% (inactive)
